From PubChem BioAssay
Only some compounds are listed: those with a hit (about 1.1% of all), similar ones and a draw of the others.
COUP-TFII inh = inhibitors of human COUP-TFII (NR2F2). actives 0.7% (n = 370,000). AID 686940. HEK293T NGFI-A luciferase reporter, luminescence. inhibition, % at 8.6 µM;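 active means inhibition above a per-plate cutoff, mean inhibition of test wells between control levels plus 3 SD, cut at about 38% in these data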;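 further: cells cotransfected with COUP-TFII expression vector driving the NGFI-A reporter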
GalR3 antag = human GalR3 antagonism | AID 651719 | actives 0.44% (n = 360,000) | O60755 | inhibition, % at 3 µM | HEK293 GalR3-CNG cAMP membrane potential fluorescence; galR3 body fused to GalR1 C-terminus;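 active means inhibition above the screen-wide average plus 3 SD, cut at about 13% in these data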;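 further: forskolin and galanin both at EC90 stimulate the cells; cAMP rise reported by CNG channel membrane potential dye signal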
LRH-1 inv ag = NR5A2 inverse agonism in reporter assay; O00482; actives 0.13% (n = 360,000); HEK293T StAR-luciferase reporter, LRH-1 transfected, 24 h; inhibition, % at 3.6 µM; AID 602396;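 active means inhibition above the mean inhibition of all tested compounds plus 3 SD, cut at about 73% in these data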
NCOA1 inh = human NCOA1 inhibition. inhibition, % at 3.6 µM. Q15788. AID 588354. actives 0.12% (n = 360,000). HEK293 GAL4-SRC1 luciferase reporter, luminescence;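 active means inhibition above the campaign mean plus 3 SD, with each screening campaign given its own cutoff, cut at about 60% in these data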
SRC3 inh = human NCOA3 inhibition; HEK293 GAL4-SRC3 luciferase reporter, luminescence; inhibition, % at 3.6 µM; actives 0.17% (n = 360,000); AID 588352;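 active means inhibition above a per-campaign cutoff, the mean of all compounds plus 3 SD, cut at about 60% in these data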;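 further: higher means less SRC3-driven luciferase light from the GAL4 reporter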
Target sequence (Q9Y6Q9 whole entry, looked up, the tested form may be a part): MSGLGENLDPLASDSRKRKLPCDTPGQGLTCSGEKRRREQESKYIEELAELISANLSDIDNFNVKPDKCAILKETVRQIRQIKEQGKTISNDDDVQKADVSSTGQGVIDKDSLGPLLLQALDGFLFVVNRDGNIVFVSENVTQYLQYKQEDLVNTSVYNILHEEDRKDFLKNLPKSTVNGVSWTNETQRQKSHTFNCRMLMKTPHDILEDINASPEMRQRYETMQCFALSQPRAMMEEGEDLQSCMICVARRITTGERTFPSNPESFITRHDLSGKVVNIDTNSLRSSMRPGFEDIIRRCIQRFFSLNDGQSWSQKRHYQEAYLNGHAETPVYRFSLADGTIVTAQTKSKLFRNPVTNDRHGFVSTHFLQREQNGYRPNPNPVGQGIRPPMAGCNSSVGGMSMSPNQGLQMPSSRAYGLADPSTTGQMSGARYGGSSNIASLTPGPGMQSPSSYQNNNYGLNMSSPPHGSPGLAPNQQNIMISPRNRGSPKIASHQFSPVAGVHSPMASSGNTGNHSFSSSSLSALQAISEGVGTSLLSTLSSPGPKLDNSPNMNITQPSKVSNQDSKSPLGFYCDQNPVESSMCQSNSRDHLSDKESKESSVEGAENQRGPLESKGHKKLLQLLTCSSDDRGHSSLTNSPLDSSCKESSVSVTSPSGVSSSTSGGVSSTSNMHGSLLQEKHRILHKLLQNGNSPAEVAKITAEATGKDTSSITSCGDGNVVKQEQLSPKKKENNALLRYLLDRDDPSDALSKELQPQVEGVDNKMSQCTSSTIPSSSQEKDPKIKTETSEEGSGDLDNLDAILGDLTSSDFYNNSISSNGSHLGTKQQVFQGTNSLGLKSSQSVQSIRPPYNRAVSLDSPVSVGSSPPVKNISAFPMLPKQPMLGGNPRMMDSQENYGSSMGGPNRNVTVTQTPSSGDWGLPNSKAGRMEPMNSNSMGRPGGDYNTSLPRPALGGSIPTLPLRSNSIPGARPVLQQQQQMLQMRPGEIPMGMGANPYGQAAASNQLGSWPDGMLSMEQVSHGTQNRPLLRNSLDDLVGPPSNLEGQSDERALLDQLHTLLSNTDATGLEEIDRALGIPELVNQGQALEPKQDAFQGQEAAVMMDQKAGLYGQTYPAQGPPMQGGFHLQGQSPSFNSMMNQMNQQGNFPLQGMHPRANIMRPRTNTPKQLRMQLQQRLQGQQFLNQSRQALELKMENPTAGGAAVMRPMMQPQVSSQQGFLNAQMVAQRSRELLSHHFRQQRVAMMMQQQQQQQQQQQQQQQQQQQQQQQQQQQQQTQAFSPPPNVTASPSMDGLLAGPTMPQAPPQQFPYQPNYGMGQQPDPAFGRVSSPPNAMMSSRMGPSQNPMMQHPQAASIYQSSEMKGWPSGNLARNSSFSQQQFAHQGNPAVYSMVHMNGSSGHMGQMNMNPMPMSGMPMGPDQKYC
SRC2 inh = human SRC2 (NCOA2) inhibition. Q15596. HEK293 GAL4-SRC2 luciferase reporter, luminescence. inhibition, % at 9 µM. actives 0.17% (n = 370,000). AID 651957;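 active means inhibition above the mean inhibition of all tested compounds plus 3 SD, set per campaign, cut at about 52% in these data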
A number is an active result; . = inactive; / = no result shown.

SMILES	COUP-TFII inh	GalR3 antag	LRH-1 inv ag	NCOA1 inh	SRC3 inh	SRC2 inh
CC(=O)c1ccc(N2CCN(c3ccc(S(=O)(=O)NCCCN(C)C)cc3[N+](=O)[O-])CC2)cc1	.	.	.	.	.	.
C/C(=N\Nc1nc2ccccc2[nH]1)c1ccccn1	.	.	84	75	79	.
CC(=O)n1cc(N(C(=O)CCl)c2ccccc2)c2ccccc21	.	.	.	.	.	.
O=C(O)COc1ccc(-c2nccc(-c3ccccn3)n2)cc1	41	.	.	.	.	67
CN(CCc1ccccn1)C(=O)Cn1nc(-c2ccccc2)ccc1=O	.	/	/	/	/	.
CC(=O)Nc1cccc(C(C)C2=CCCCC2)c1 (stereo unspecified)	.	/	/	/	/	.
O=C(NCCCn1ccnc1)C(=O)NCC(c1ccco1)N1CCN(c2ccc(F)cc2)CC1 (stereo unspecified)	.	13	.	.	.	.
COc1ccc(OC)c(-n2c(-c3cc(-c4ccc(F)cc4)n[nH]3)n[nH]c2=S)c1	.	15	.	.	.	.
C=C1C(=O)OC2C1CCC(C)C1C=CC(=O)C12C (stereo unspecified)	.	.	.	.	.	.
Cc1ccc(NC(=O)C2=C(c3ccccc3)S(=O)(=O)CCS2(=O)=O)cc1	.	.	.	.	.	74
CC(C)(C)c1ccc(C(=O)Nc2sc3c(c2C(=O)O)CCC3)cc1	.	.	84	67	77	68
NC(=S)NN=Cc1nccc2c(N)cccc12	.	.	.	74	62	.
CC(C)(C)SCCNC(=O)/C=C/c1ccc(F)cc1	.	.	.	.	.	.
C=CCN(CC#Cc1ccc(C(F)(F)F)cc1)Cc1ccc(OC)cc1OC	.	/	/	/	/	.
CC(=O)NC(Cc1ccc2c(c1)OCO2)C(=O)N1CCCC1 (stereo unspecified)	.	/	/	/	/	.
CN1CC=C(c2ccccc2)N(c2ccc(Br)cc2)C1=O	.	/	/	/	/	.
Cc1ccc2ccc3ccc(C)nc3c2n1	.	/	89	.	.	.
S=C(c1ccc(-c2ccccc2)cc1)N1CCOCC1	.	.	.	.	.	52
COC(=O)[C@]12C[C@H](CC(=O)N3CCCCC3)C(=O)N(CCc3ccc(OC)c(OC)c3)C1=C[C@H](COCc1ccccc1)O[C@@H]2C	.	/	/	/	/	.
Cc1nc(N2CCOCC2)c2c(C)c(C(=O)Nc3ccc(F)cc3Cl)sc2n1	.	14	.	.	.	.
COc1ccc(N2CCN(C(=S)Nc3ccccc3)CC2)cc1	.	.	.	.	.	.
CC1=[N+](C)c2c(ccc3cccnc23)C1(C)C	77	24	.	.	.	.
Cc1cc([N+](=O)[O-])nn1Cc1ccc(C(=O)N/N=C/c2ccc(O)cc2O)cc1	.	.	.	.	77	.
C=C1C(=O)OC2CC1C(O)CC(C)=CCCC(C)=CC(O)CC2C (stereo unspecified)	47	.	.	.	.	.
O=C(OCc1cn(Cc2ccc(F)cc2)nn1)N1CCOCC1	.	/	/	/	/	.
SMILES	COUP-TFII inh	GalR3 antag	LRH-1 inv ag	NCOA1 inh	SRC3 inh	SRC2 inh
CC(=O)Nc1cccc(-c2cnc(N)c(C(=O)c3cccnc3)n2)c1	/	/	75	79	78	/
CCOc1ccc(/C=C2\SC(=S)N(CCC(=O)O)C2=O)cc1	.	.	.	.	.	70
Cc1ccc2sc(NC(=O)CSc3nc(C)cc(C)c3C#N)nc2c1	.	.	.	.	.	.
CCn1c(SCC(=O)Nc2ccccc2OC)nc2ccccc2c1=O	.	.	.	.	.	.
Cc1ccc(F)cc1C(=O)N(Cc1ccccn1)CC1CCCO1 (stereo unspecified)	.	/	/	/	/	.
O=C(NC1=N[C@@]2(C=C3CCCCC3n3c(=O)n(-c4ccccc4)c(=O)n32)[C@H](Cc2ccccc2)N1Cc1ccccc1)c1ccccc1 (stereo partly specified)	.	/	/	/	/	.
CCCN(CC)c1ncnc2[nH]ncc12	.	.	.	65	65	55
C[C@H](O)[C@@H]1CN2CCc3c([nH]c4c(-c5ccccc5)cccc34)[C@@H]2C[C@@H]1N(C)C(=S)Nc1ccc(C#N)cc1	.	/	/	/	/	.
O=C(/C=C/c1cc(Br)ccc1O)c1ccco1	.	28	.	.	.	.
O=C(CSc1nnc(-c2ccccc2)n1-c1ccc(Cl)cc1)Nc1ccccc1-c1ccccc1	.	/	/	/	/	.
CC1CC(C)CN(S(=O)(=O)c2ccc(C(=O)NCCCn3ccnc3)cc2)C1 (stereo unspecified)	/	/	84	.	62	/
O=C(Nc1ccc(OC(F)(F)F)cc1)Nc1cccc([N+](=O)[O-])c1	.	.	.	.	62	.
COc1ccc(N(C(=O)CCl)C(C(=O)NC2CCCCC2)c2cccnc2)cc1 (stereo unspecified)	.	.	.	.	70	63
COc1cc(-c2nnc(-c3cc(-c4ccccc4)nc4ccccc34)o2)cc(OC)c1OC	.	.	.	.	.	94
CC1(C)CC(NNCCC#N)=CC(=[N+]2CCCC2)C1	.	.	.	.	.	.
COC(=O)c1c(C)n(-c2ccccc2)c2ccc(O)cc12	.	.	.	.	.	.
COc1ccccc1C=CC(=O)C=Cc1ccccc1OC	50	.	.	.	.	.
CCCN(CC(=O)Nc1ccccc1C)C(=O)CCl	.	.	.	.	.	56
NNC(=O)COc1ccc(-c2nccc(-c3ccc(F)cc3)n2)cc1	.	.	.	.	.	53
C#CCN1CC(N(C)CCOC(=O)c2cc(C)cc(C)c2)CS1(=O)=O (stereo unspecified)	.	/	/	/	/	.
COC(=O)[C@]12C[C@H](CC(=O)NCCC(C)C)C(=O)N(CCC3=CCCCC3)C1=C[C@H](C(C)C)O[C@@H]2C1CC1	.	/	/	/	/	.
Cc1cc(C(=O)COC(=O)c2ccc(O)cc2)c(C)n1CC1CCCO1 (stereo unspecified)	.	.	.	.	.	.
COC(=O)C1=C(C)N(Cc2ccccc2C(F)(F)F)C(=NCc2ccc(OC)cc2)NC1c1ccc(F)cc1 (stereo unspecified)	.	.	/	/	/	.
O=C1c2c(O)ccc(O)c2C(=O)c2c(NCCNCCO)ccc(NCCNCCO)c21	.	.	.	65	.	.
Cc1cccc(NC(=O)C(C)C(=O)c2ccccc2)c1 (stereo unspecified)	.	.	.	.	.	.
